Assay results taken from PubChem BioAssay AID504332 (National Center for Advancing Translational Sciences (NCATS), 2011).
The campaign covered roughly 350,000 compounds. About 31,000 (8.9%) were called active. Another 15% or so got no clear call; they are omitted. For the sample, actives were picked, then their nearest neighbours and some compounds at random. Unmarked numbers belong to inactive results. The call rests on the fitted dose curve; in most records, active means well fitted inhibition curve with a large enough effect; inconclusive means small, poorly fitted or top-dose-only effect; inactive means no such curve, though single readings can be large or run the other way.

The compounds below were run against Histone-lysine N-methyltransferase EHMT2 (Homo sapiens) (UniProt Q96KQ7) (assay: qHTS Assay for Inhibitors of Histone Lysine Methyltransferase G9a). Conditions: G9a H3K9 monomethylation, AlphaScreen, 2 h; series mostly up to 59 µM; activity, negative = inhibition: at the top concentration.
Summary of the method: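 AlphaScreen detection with an anti-monomethyl H3K9 antibody quantified product after a 2 h room-temperature reaction containing 500 nM biotinylated H3K9 peptide, 20 µM SAM and 20 nM enzyme, which had been preincubated 15 min with compound.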
Further: nearly all actives have a fitted effect of over 75% in size.
On the % scale 0 is the no-effect control and ±100 the full control effect; potency means the concentration at half of the fitted maximal effect.

Histone-lysine N-methyltransferase EHMT2 (Homo sapiens), sequence (Q96KQ7 913-1193 limits assumed): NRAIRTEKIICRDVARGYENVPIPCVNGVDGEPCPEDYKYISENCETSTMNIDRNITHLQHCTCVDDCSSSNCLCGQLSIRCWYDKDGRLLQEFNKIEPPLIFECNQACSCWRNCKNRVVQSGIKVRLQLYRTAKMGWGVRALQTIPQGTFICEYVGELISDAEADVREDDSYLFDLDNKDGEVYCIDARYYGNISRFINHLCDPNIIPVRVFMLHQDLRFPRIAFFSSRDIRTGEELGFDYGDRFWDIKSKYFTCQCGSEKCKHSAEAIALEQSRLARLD

Structure (SMILES)	activity, negative = inhibition	Potency
Cc1ccc(S(=O)(=O)N2CC(O)C[C@H]2C(=O)OCC(=O)Nc2ccc(N3CCOCC3)cc2)cc1C (some centres undefined)	–	50.1 µM (active)
COc1ccc(C(=O)Nc2nncs2)c(OC)c1	–	39.8 µM (active)
S=C(NC1CCCCC1)NN1CCOCC1	–	50.1 µM (active)
CCn1c(C(=O)Nc2cc(Cl)ccc2C)cc2sc(Cl)cc21	5.25%	–
O=C(c1cn(-c2ccccc2)nc1-c1cccnc1)N1CCCCC1	4.5% [at 102 µM]	–
CCCN(CCC)C(=S)Nc1cc(C(=O)OC)ccc1C(=O)OC	4.81% [at 102 µM]	–
CCn1c(SCC(=O)NCc2ccco2)nnc1-c1ccc(N)cc1	27.9%	–
Cc1ccc(C(=O)NCCSc2c(C)[nH]c3ccccc23)cc1C	-33%	–
COc1ccc(S(=O)(=O)NCC(c2ccc(N(C)C)cc2)N2CCCC2)cc1 (centres undefined)	0.776% [at 12.7 µM]	–
O=C(/C=C(O)/C=C/c1ccc(O)cc1)/C=C/c1ccc(O)cc1	1.18% [at 0.501 µM]	–
CC1CCCN(Cc2c(O)ccc3c(=O)c(Oc4ccc(C(C)(C)C)cc4)c(C(F)(F)F)oc23)C1 (centres undefined)	-6.89%	–
CCOC(=O)c1oc2c(CN3CCN(C)CC3)c(O)ccc2c(=O)c1-c1ccc(Br)cc1	-3.73%	–
COc1ccc(CNC(=O)COCc2cc(-c3cccs3)on2)cc1OC	-9.69%	–
CCc1ccc(NC(=O)CCCc2nnc3n(CCCOC)c(=O)c4sccc4n23)cc1	-5.06%	–
CC(Oc1cccc(Cl)c1)C(=O)Nc1ccc(S(=O)(=O)Nc2ncccn2)cc1 (centres undefined)	–	35.5 µM (active)
C/C(=C\C(=O)c1ccccc1)Nc1cccc(O)c1	–	50.1 µM (active)
O=C(CC(c1cccs1)N1Cc2ccccc2C1=O)Nc1ccc(F)cc1F (centres undefined)	-1.76%	–
CCOC(=O)N/N=C/c1cn(Cc2ccccc2Cl)c2ccccc12	2.12%	–
COc1ccc(Cn2ccc3nc(C)c(C(=O)Nc4ccc(C)c(F)c4)cc3c2=O)cc1	0.748%	–
O=C(CSc1nc(=O)n2ccccc2n1)Nc1ccc2c(c1)OCCO2	-11.1% [at 102 µM]	–
Cn1c(=O)c2sccc2n(Cc2ccc(Br)cc2)c1=O	4.98% [at 2.33 µM]	–
COc1ccc(NC(=O)c2ccco2)cc1NC(=O)COc1ccc(C)c(C)c1	-5.49%	–
O=C(COC(=O)CCCN1C(=O)c2cccc3cccc(c23)C1=O)NC1CCS(=O)(=O)C1 (centres undefined)	3.13% [at 102 µM]	–
Cc1ccc(C(=O)Nc2ncccc2C)cc1S(=O)(=O)N1CCOCC1	22.2% [at 12.7 µM]	–
CCc1ccccc1NC(=O)N1CCC2(CC1)Oc1ccccc1C(=O)N2Cc1ccccc1F	-23.1%	–

Structure (SMILES)	activity, negative = inhibition	Potency
COc1cccc(C(=O)NCc2ccc3c(c2)CCN3C(=O)c2ccncc2)c1	6%	–
O=C(c1cc(S(=O)(=O)N2CCOCC2)ccc1Cl)N1CCOCC1	6.5% [at 102 µM]	–
CCOc1ccc(N2CC(c3nc4ccccc4n3CCOc3ccc(OC)cc3)CC2=O)cc1 (centres undefined)	-48.9%	–
CC1CCN(C(=O)c2cccc(S(=O)(=O)N3CCCc4ccccc43)c2)CC1	10.4% [at 2.33 µM]	–
Cc1c2cnn(-c3ccccc3)c(=O)c2c(C)n1CCCC(=O)N1CCN(C)CC1	–	79.4 µM (active)
CC(C)CN(C(=O)CSc1ncnc2sccc12)C1CCS(=O)(=O)C1 (centres undefined)	0.939% [at 12.7 µM]	–
COc1ccc(C(=O)OCC(=O)N2CC(=O)Nc3ccccc32)cc1Br	-27.7% [at 102 µM]	–
CN(C)S(=O)(=O)c1ccc(C(=O)NCC2(N3CCOCC3)CCCCC2)cc1	0.405% [at 2.33 µM]	–
CC1CCN(c2oc(-c3ccccc3F)nc2C#N)CC1	–	7.94 µM (active)
O=C(O)c1ccc(Cn2c(=S)[nH]c3cc(Cl)ccc3c2=O)cc1	–	39.8 µM (active)
COc1cc(C(=O)Nc2oc(-c3ccccc3)c(-c3ccccc3)c2C#N)cc(OC)c1OC	-4.06% [at 102 µM]	–
Cc1oc(-c2ccccc2F)nc1CS(=O)CC(=O)NCCN1CCCCC1C (centres undefined)	-25.9% [at 102 µM]	–
Cc1cc(C(=O)COc2ccc(Br)cc2F)c(C)n1C1CC1	-8.88%	–
O=C(c1cccs1)c1cn(CCOc2ccc(Cl)cc2)c2ccccc12	-2.07%	–
Cc1nnnn1/C(=C\c1ccccc1)C(=O)OCC(=O)N1CC2(C)CC1CC(C)(C)C2 (centres undefined)	-22.1%	–
O=C(COc1ccc(Cl)cc1)N(Cc1ccco1)Cc1ccco1	-9.12%	–
CCOC(=O)c1c(NC(=O)C2CC=CCC2C(=O)O)sc(C)c1CC (centres undefined)	-8.47% [at 102 µM]	–
CCN(CC)c1ccc(NS(=O)(=O)c2cc(-c3cc(C)no3)ccc2C)c(C)c1	–	3.16 µM (active)
CCOC(=O)C(Cc1ccccc1)NC(=O)CCc1c(C)nc2c(c(C)nn2-c2ccc(C)c(C)c2)c1C (centres undefined)	1.4%	–
CCOC(=O)/C(C#N)=C/c1ccc(N2CCCCC2)cc1	442% [at 102 µM]	–
COc1ccccc1C(=O)NCCn1cc(SCc2ccccc2Cl)c2ccccc21	-3.42%	–
CC(=N\NC(=O)c1cc(Br)ccc1O)/C(=N/O)C(=O)Nc1ccccc1	1.77% [at 102 µM]	–
O=C(N=C1SC2CS(=O)(=O)CC2N1c1cc(Cl)ccc1Cl)C1CC1 (centres undefined)	0.566% [at 102 µM]	–
COc1cc(OC)cc(C(=O)Nc2c(C(=O)Nc3ccc(F)cc3)oc3ccccc23)c1	-21.7%	–
